The text below walks through data of PubChem BioAssay (Tox21).

A number with no mark means an inactive call. Where a call stands in place of a potency, no number is given. Active and inactive are the calls of the source. Calls come from the whole dose curve.
Potency is the fitted concentration of half-maximal effect.

Chain of Gonadotropin-releasing hormone receptor (Homo sapiens) (P30968 whole entry, looked up): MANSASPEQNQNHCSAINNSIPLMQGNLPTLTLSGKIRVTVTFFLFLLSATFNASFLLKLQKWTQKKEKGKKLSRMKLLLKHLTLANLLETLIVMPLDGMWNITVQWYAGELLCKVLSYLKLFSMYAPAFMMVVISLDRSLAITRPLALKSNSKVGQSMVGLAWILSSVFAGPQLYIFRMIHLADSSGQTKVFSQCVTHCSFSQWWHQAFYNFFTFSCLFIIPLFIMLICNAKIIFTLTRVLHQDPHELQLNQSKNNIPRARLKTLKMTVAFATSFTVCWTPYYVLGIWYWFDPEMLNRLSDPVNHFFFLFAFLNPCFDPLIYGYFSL

The assay concerns the target Gonadotropin-releasing hormone receptor (Homo sapiens) (UniProt P30968). Put plainly: Human gonadotropin-releasing hormone receptor (GnRHR) small molecule agonists, calcium flux assay in GnRHR-HEK293 cells (AID 1920063). Note: nearly all actives have a fitted effect of over 35% in size. Particulars: calcium flux fluorescence, agonist mode; series mostly up to 57.6 µM. From the text:
National Center for Advancing Translational Sciences [NCATS]
Division of Preclinical Innovation [DPI]
U.S. Environmental Protection Agency [EPA]
National Institutes of Environmental Health Sciences [NIEHS]
National Toxicology Program [NTP]
U.S. Food and Drug Administration [FDA]
Gonadotropin-releasing hormone receptor (GnRHR) is a G-protein-coupled receptor (GPCR) and acts (through phospholipase C) to increase intracellular inositol trisphosphate and then release intracellular calcium stores. Cell-based GnRHR-Hek293 calcium influx assay is using HEK293 cells that have been genetically engineered to express the human GnRHR, which activity can be measured by calcium signaling. A compound/drug can activate (agonist) GnRHR that can be monitored by levels of intracellular calcium.
GnRHR-HEK293 cells developed by Codex Corp contain human GnRHR reporter gene, which was stably integrated into HEK 293 cells. The compound activation can be detected by fluorescence intensity via calcium flux assay. This cell line has been used to screen the Tox21 10K compound library to identify GnRHR agonists.
GnRHR-Hek293 cells were dispensed at 1500cells/4uL/well in 1536-well black wall/clear bottom plates using a multidrop dispenser. After the assay plates were incubated at a 37 C/5% CO2 incubator for 18 hours, 4 uL of Calcium Dye Solution was added to each well. The plates were incubated at 37 C for 1 hour. For agonist mode, 23 nL of compounds dissolved in DMSO, positive controls or DMSO only was transferred to the assay plate by a pin tool station. The fluorescence intensity in the plates was measured using FDSS 7000EX kinetic plate reader with a filter set of Ex/Em=480/540 for 3 min at 1 sec intervals. Each test compound was measured at 15 concentrations and in triplicates.
For orientation: Calcium flux is commonly read through the fluorescence of an indicator in the cells.
Take `CC(=O)Nc1cc([As](=O)(O)O)ccc1O`: the Potency result is “inactive”.

Consider `Nc1c(Cl)c(F)nc(OCC(=O)O)c1Cl`, for which the Potency result is “inactive”.

For the molecule `C=CC(=O)OCCCCOC(=O)C=C`, the Potency result was “inactive”.

Turning to `C=C(C)C(=O)[O][Sn]([CH2]CCC)([CH2]CCC)[CH2]CCC`, the Potency was 15.5 µM (active).

As for `CN/C(=N\[N+](=O)[O-])NCC1CCOC1` (stereo not given), the Potency entry is “inactive”.

For the molecule `O.O.O.O.O.O.O.O=S(=O)([O-])[O-].[Co+2]`, the Potency result is “inactive”.

Consider `CCOP(=S)(OCC)Oc1ncn(-c2ccccc2)n1`, for which the Potency entry was “inactive”.

On to `Cc1ccc2c(c1)C1CN(C)CCC1N2` (stereo not given), for which the activity change is 1.2% [at 11.8 µM, stronger effect = higher value].

With `CCc1ccccc1N`, the Potency result was “inactive”.

Regarding `CC(C)(C)c1ccc(OP(=O)(Oc2ccccc2)Oc2ccccc2)cc1`, the Potency entry was “inactive”.

Consider `COc1c2c(cc3c1OCO3)CCN(C)C2`, for which the Potency entry is “inactive”.

`CCSC(C)CC1CC(=O)C(/C(CC)=N/OC/C=C/Cl)=C(O)C1` (stereo not given): the Potency result was “inactive”.

On to `CCOP(=S)(Oc1ccc([N+](=O)[O-])cc1)c1ccccc1` (stereo not given), for which the Potency entry was “inactive”.

`S=C=NCc1ccccc1`: the Potency entry was “inactive”.

Consider `Cc1ccc(C)c2ccccc12`, for which the Potency entry is “inactive”.

Regarding `CCCCN(N=O)C(=N)N[N+](=O)[O-]`, the Potency entry is “inactive”.

Regarding `CN(C)C(=O)Nc1cccc(OC(=O)NC(C)(C)C)c1`, the Potency result is “inactive”.

For the molecule `COc1cccc([C@@]2(O)CCCC[C@@H]2CN(C)C)c1`, the Potency result is “inactive”.

With `Oc1ccc(Cl)c(Cl)c1Cl`, the Potency entry is “inactive”.

With `CCOP(=S)(OCC)SCCS(=O)(=O)CC`, the Potency result is “inactive”.

Regarding `O=C(CCl)C(Cl)Cl`, the Potency entry was “inactive”.

Turning to `C[C@@H](Oc1ccc(Cl)cc1Cl)C(=O)O`, the Potency result is “inactive”.

Take `C[C@@H]1CC[C@H]2[C@@H](C)C(=O)O[C@@H]3O[C@@]4(C)CC[C@@H]1[C@]32OO4`: the Potency entry was “inactive”.

`CCOC(=O)/C=C(C)/C=C/C[C@@H](C)CCCC(C)C`: the Potency result is “inactive”.

With `CN1C(=O)COc2c(C(=O)NC3CN4CCC3CC4)cc(Cl)cc21` (stereo not given), the Potency entry is “inactive”.

Consider `O=[N+]([O-])c1cc(C(F)(F)F)c(Cl)c([N+](=O)[O-])c1Nc1ncc(C(F)(F)F)cc1Cl`, for which the Potency entry is “inactive”.

`CC(C)c1c(CN(C)C(C)Cc2ccccc2)n(C)n(-c2ccccc2)c1=O` (stereo not given): the Potency result is “inactive”.

For `O=[N+]([O-])c1cccc(CCl)c1`, the Potency entry was “inactive”.

`CC(=O)[O-].[Tl+]`: the Potency result is “inactive”.

As to `CCC(CC)(CNC(=O)CCCO)c1cccc(OC)c1`, the Potency result is “inactive”.

`CC(C)O.CC(C)O.OCCN(CCO)CCO.OCCN(CCO)CCO.[Ti]`: the Potency result is “inactive”.

For `OC(Cn1cncn1)(c1ccc(F)cc1)c1ccccc1F` (stereo not given), the Potency entry was “inactive”.

On to `CON(C)C(=O)Nc1ccc(Br)cc1`, for which the Potency entry is “inactive”.

On to `Cc1cc2c3c(c1)C(c1ccccc1)=N[C@@H](NC(=O)c1ccncc1)C(=O)N3CC2`, for which the Potency result is “inactive”.

Consider `Cc1cc(C)c(C(=O)P(=O)(C(=O)c2c(C)cc(C)cc2C)c2ccccc2)c(C)c1`, for which the Potency result was “inactive”.

As to `CC1(C)C(/C=C(\Cl)C(F)(F)F)C1C(=O)OC(C#N)c1cccc(Oc2ccccc2)c1` (stereo not given), the Potency entry is “inactive”.

As for `CC(C)N(C(=O)SC/C(Cl)=C/Cl)C(C)C`, the Potency result is “inactive”.

With `COc1cc(Cl)c(OC)cc1Cl`, the Potency entry was “inactive”.

`CN1CCc2cc3c(cc2C1O)OCO3` (stereo not given): the Potency result was “inactive”.

On to `CCCCc1ccccc1`, for which the Potency entry was “inactive”.
